These results are taken from PubChem BioAssay AID463173 (ICCB-Longwood Screening Facility, Harvard Medical School, 2010).

Among all 52,000 compounds or so, about 1,700 (3.3%) were called active. This excerpt belongs to a sample that is enriched for actives. Unmarked numbers belong to inactive results. Rule as the data show it: active = survival mostly below about 52% (no sharp cut-off); inactive = mostly above about 56%.

This test concerns Wild type. As to the kind of experiment: S. aureus survival, RN4220 and DeltatarO strains – OD600, teichoic acid synthesis inhibitors, primary screen (AID 463173). Conditions: S. aureus RN4220 wild type/DeltatarO growth, OD600, 18 h, active compounds read low, screened at 18.75 µg/mL (by protocol).
With `COc1cc(C2C(=O)N(C3CCCCC3)CC(=O)N2CCc2ccccc2)ccc1OC(C)C` (stereo not given), the survival is 89%.

As for `CC(C)c1ccc(C(=O)CC2(O)C(=O)N(CCc3ccccc3)c3ccc(Cl)cc32)cc1` (stereo not given), the survival was 33%.

Regarding `Cc1cccc(C(=O)N2CCc3cc(CNC(=O)c4ccnn4C)ccc32)c1`, the survival is 90%.

Regarding `CCCOc1cccc(NC(=O)c2c(-c3ccccc3Cl)noc2C)c1`, the survival was 71%.

For the compound `Cc1ccccc1CCNC(=O)c1ccc2c(c1)c(C)c(C)n2Cc1ccccc1`, the survival is 124%.

As for `Cc1ccc(CNC(=O)C2CCN(c3ncnc4c3nc3n4CCCCC3)CC2)cc1`, the survival was 85%.

Take `Cc1cccc(N2CCN(c3cc(C)nc4c(-c5ccc(Cl)cc5)c(C)nn34)CC2C)c1` (stereo not given): the survival is 74%.

For `CCCN(CCC)CCCNC(=O)C1CCC(CNS(=O)(=O)c2ccc(NC(C)=O)cc2)CC1` (stereo not given), the survival was 66%.

On to `CC(C)N(C(=O)CSc1nc2ccc(Cl)cc2[nH]1)c1ccccc1`, for which the survival was 81%.

Regarding `N#C/C(=C\c1ccc(-c2ccccc2C(=O)O)o1)c1nc2ccccc2[nH]1`, the survival was 84%.

`COC(=O)CSc1nc2cc(OC)c(OC)cc2cc1C`: the survival was 110%.

In the case of `CCOc1cccc2sc(NC(=O)c3ccc(S(=O)(=O)N4CCCc5ccccc54)cc3)nc12`, the survival is 88%.

Turning to `Cc1cc(C)cc(NC(c2nnc(-c3cccc(F)c3)o2)c2ccc(F)cc2Cl)c1` (stereo not given), the survival is 37%.

In the case of `COc1ccc2cc3cc(C(=O)Nc4cc(C)c(Cl)cc4OC)oc3nc2c1`, the survival is 88%.

On to `Cc1ccc(O)c(C(CC(=O)NCC2(c3ccccc3)CCCC2)c2ccccc2)c1` (stereo not given), for which the survival was 6% (active).

For the compound `O=C1CCCc2cc(S(=O)(=O)NCC3CCC(C(=O)NCc4ccc(F)cc4)CC3)ccc2N1` (stereo not given), the survival was 93%.

As for `CCCCn1c(Cc2ccccc2)nnc1SCC(=O)NC`, the survival was 104%.

With `CCC(Sc1nncn2c1cc1occc12)C(=O)Nc1ccc(C)c(Cl)c1` (stereo not given), the survival is 44%.

Take `COc1ccccc1OCc1nc(-c2cccc(C)c2)no1`: the survival was 0% (active).

As for `COc1ccccc1CNC(=O)c1ccc2c(c1)N(Cc1cccc(Cl)c1)C(=O)c1ccccc1S2(=O)=O`, the survival was 10% (active).

`Nc1cccc2c1C(=O)N(CC(=O)O)C2=O`: the survival was 104%.

As for `CCCN(C(=O)c1cc2c(s1)-c1c(C)cccc1OC2)c1ccc(OCC)cc1`, the survival was 95%.

With `COc1ccc(C)cc1NC(=O)N1CCN(c2cc(-c3noc(C)n3)ccc2C)CC1`, the survival was 85%.

Consider `Fc1ccc(Nc2ncnc3c2nc2n3CCCCC2)c(F)c1`, for which the survival was 14% (active).

In the case of `O=C(Nc1cccnc1Cl)c1cc(-c2ccc(Cl)cc2)on1`, the survival was 83%.
